We go through 40 targets from the supplement of paper PMC12819154, “High-throughput peptide-centric local stability assay extends protein–ligand identification to membrane proteins, tissues and bacteria” (Nature Structural & Molecular Biology, 2025).
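Note: lysate desalted by size exclusion to strip endogenous ATP, peptide intensities built from DIA-NN precursor signals, and peptides missing any value discarded before comparison.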

UniProt P77783, sequence (P77783 whole entry): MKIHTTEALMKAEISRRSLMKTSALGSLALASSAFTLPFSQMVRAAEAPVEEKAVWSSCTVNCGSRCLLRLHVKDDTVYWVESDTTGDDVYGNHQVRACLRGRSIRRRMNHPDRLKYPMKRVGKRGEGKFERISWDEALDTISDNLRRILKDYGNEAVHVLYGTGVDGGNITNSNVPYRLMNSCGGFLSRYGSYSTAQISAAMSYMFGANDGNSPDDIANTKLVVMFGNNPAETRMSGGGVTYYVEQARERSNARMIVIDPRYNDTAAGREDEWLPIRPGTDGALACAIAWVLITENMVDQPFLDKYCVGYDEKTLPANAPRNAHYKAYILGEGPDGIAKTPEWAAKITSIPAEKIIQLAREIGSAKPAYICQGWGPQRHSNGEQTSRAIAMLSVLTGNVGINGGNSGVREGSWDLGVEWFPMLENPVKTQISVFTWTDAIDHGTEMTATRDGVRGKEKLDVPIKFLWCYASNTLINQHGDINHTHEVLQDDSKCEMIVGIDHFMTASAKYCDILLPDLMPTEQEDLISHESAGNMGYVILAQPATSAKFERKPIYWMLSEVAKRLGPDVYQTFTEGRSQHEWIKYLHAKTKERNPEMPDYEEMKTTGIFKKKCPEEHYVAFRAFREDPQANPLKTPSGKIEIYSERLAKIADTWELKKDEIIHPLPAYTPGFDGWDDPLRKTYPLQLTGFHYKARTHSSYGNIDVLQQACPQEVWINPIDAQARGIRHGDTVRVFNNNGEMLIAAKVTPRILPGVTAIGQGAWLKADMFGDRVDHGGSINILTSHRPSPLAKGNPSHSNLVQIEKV
UniProt P00561, sequence (P00561 whole entry): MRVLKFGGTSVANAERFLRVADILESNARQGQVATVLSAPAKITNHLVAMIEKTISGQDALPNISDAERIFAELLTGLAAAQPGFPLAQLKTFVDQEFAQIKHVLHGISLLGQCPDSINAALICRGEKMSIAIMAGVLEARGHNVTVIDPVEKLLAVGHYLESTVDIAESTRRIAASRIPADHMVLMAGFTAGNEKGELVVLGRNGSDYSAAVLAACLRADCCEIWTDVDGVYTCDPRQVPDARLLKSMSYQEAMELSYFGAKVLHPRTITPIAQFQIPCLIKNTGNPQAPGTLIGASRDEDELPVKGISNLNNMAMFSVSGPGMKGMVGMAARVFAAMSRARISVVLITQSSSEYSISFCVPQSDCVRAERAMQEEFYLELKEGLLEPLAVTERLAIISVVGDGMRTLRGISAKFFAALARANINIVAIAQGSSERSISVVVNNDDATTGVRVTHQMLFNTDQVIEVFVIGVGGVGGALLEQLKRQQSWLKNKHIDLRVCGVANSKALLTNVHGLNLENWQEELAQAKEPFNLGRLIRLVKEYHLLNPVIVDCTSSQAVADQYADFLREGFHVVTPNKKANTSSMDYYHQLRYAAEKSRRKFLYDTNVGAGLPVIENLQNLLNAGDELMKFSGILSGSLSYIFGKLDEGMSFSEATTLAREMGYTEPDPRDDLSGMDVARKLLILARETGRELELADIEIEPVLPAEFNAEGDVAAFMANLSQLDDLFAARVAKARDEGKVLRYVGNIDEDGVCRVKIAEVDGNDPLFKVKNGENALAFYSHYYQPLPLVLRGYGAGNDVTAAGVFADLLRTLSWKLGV
UniProt P27278, sequence (P27278 whole entry): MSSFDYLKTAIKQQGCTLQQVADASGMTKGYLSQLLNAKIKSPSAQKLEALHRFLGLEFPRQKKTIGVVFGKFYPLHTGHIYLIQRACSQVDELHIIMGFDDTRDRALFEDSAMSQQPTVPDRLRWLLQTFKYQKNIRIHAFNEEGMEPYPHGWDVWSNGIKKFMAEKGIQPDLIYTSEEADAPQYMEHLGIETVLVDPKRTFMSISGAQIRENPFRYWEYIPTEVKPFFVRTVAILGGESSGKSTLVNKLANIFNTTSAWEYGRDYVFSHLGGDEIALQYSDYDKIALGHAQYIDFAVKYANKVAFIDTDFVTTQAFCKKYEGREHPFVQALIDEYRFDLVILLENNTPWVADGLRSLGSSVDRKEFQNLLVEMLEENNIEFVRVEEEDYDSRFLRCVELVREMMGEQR
UniProt P27833, sequence (P27833 whole entry): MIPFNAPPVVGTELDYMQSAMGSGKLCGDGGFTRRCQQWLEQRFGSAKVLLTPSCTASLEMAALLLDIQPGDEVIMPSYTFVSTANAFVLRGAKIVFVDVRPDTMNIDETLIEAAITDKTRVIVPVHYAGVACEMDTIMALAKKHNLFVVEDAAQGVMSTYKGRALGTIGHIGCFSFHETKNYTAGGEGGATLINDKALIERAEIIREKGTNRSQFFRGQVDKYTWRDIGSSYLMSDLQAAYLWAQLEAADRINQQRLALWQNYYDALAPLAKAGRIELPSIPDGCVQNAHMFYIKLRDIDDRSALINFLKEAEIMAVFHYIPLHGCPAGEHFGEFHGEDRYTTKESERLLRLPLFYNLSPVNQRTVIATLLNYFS
UniProt P75838, sequence (P75838 whole entry): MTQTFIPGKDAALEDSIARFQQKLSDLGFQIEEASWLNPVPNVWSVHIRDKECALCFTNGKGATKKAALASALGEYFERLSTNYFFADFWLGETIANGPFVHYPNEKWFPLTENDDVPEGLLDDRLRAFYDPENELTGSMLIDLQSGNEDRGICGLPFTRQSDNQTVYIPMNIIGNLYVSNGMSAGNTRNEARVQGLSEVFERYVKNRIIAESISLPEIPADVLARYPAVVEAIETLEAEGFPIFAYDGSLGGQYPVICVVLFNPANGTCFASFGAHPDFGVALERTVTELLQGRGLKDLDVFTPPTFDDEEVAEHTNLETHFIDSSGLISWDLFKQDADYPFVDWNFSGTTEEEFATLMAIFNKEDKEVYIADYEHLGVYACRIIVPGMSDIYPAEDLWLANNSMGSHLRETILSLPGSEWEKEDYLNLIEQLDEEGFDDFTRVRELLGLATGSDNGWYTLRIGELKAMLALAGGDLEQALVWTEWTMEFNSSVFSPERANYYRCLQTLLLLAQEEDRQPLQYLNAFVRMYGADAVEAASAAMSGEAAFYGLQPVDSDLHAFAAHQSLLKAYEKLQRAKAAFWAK
UniProt P75682, sequence (P75682 whole entry): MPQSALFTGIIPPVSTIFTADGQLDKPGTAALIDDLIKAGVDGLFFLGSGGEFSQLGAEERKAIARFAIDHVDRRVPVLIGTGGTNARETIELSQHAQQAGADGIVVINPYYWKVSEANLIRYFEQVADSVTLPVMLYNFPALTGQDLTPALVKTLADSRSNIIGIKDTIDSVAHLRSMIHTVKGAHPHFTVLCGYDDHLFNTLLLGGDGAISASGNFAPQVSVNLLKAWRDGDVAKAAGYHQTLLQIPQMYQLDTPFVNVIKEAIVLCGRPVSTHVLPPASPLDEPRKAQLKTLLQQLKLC
UniProt P05041, sequence (P05041 whole entry): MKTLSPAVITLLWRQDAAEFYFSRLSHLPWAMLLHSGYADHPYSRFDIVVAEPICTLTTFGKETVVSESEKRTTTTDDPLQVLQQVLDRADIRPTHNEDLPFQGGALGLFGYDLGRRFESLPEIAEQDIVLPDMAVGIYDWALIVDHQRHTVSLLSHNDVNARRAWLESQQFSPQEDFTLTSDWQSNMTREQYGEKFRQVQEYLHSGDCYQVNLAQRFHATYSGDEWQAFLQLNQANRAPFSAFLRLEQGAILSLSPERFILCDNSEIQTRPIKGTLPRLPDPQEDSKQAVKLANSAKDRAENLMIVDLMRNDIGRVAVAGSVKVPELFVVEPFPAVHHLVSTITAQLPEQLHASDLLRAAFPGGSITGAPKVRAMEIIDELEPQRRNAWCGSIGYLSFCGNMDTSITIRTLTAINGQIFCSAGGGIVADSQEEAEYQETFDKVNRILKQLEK
UniProt P15082, sequence (P15082 whole entry): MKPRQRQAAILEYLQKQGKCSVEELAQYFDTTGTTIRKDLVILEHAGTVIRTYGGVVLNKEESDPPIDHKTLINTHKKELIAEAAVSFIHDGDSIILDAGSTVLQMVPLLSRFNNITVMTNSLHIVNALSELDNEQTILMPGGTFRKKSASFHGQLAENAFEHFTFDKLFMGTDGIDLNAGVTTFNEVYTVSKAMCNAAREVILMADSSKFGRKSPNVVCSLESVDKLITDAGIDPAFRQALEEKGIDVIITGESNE
UniProt P25437, sequence (P25437 whole entry): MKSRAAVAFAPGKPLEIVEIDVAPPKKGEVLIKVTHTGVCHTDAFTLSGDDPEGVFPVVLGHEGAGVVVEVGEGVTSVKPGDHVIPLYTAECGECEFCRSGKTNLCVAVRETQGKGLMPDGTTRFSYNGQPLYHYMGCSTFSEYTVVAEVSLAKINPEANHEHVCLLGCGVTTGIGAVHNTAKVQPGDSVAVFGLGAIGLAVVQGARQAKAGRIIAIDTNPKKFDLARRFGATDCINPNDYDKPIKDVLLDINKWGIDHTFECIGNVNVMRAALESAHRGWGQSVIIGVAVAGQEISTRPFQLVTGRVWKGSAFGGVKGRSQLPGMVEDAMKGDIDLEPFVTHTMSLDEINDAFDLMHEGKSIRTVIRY
UniProt P76502, sequence (P76502 whole entry): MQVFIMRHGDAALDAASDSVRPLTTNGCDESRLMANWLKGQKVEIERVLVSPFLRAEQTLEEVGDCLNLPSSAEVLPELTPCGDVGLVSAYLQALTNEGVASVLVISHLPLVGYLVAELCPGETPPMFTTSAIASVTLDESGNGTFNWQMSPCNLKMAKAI
UniProt P76938, sequence (P76938 whole entry): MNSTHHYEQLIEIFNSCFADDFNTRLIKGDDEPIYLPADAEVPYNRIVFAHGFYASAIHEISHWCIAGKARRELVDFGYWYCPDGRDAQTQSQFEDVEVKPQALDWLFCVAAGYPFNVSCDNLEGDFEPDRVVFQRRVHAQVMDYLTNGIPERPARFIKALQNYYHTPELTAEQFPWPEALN
UniProt P0DPP7, sequence (P0DPP7 whole entry): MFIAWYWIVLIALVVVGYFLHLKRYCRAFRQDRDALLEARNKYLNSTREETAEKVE

Compound in the experiment: Nc1ncnc2c1ncn2[C@@H]1O[C@H](COP(=O)(O)OP(=O)(O)OP(=O)(O)O)[C@@H](O)[C@H]1O [adenosine 5'-triphosphate]
The experiment in a line: log2 fold change of tryptic peptide abundance, ligand vs vehicle (limited proteolysis) (log2 ratio); higher = more trypsin-susceptible (destabilized). Particulars: ligand concentration: 5 mM; sample: E. coli desalted lysate; replicate design: treated before aliquoting. The procedure:
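HT-PELSA: desalted E. coli K-12 BW25113 lysate (with 12 mM MgCl2) incubated with 5 mM ATP (pH 7) or water for 30 min at 25 C, then a 4 min trypsin pulse at 22 C. Peptides were quantified by DIA-MS (4 replicates). Value is the peptide log2 fold change (treated/control); negative = stabilized. Scale: negative = ligand-stabilized region.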
“UniProt P14081 (peptide sequence: EHLLQLPER, peptide start residue: 159)”: the log2 fold change is -1.29. For “UniProt P24188 (peptide sequence: NHYEYEVGHFENALEIPADTFR, peptide start residue: 157)”, the log2 fold change is 0.32. As for “UniProt P03024 (peptide sequence: HSVSTPSLEASHHATSD, peptide start residue: 327)”, the log2 fold change was 0.482. On to “UniProt P77766 (peptide sequence: LAQGGAVTR, peptide start residue: 133)”, for which the log2 fold change was -0.418. Consider “UniProt P76502 (peptide sequence: VLVSPFLR, peptide start residue: 48)”, for which the log2 fold change was 0.397.

In the case of “UniProt P45577 (peptide sequence: VAGEMNLSKTQLR, peptide start residue: 46)”, the log2 fold change amounted to 0.623. Under “UniProt P29131 (peptide sequence: MAGHTNCIR, peptide start residue: 306)” stands -0.526. With “UniProt P00946 (peptide sequence: FEAKPANQLLTQPVK, peptide start residue: 293)”, the log2 fold change was -0.633.

As to “UniProt P24240 (peptide sequence: YGFVFVDRDDAGNGTLTR, peptide start residue: 436)”, the log2 fold change was -0.866. Consider “UniProt P0AA37 (peptide sequence: LLLHAEMLTITHPAYGNSMTFK, peptide start residue: 193)”, for which the log2 fold change was -0.465. As to “UniProt P15082 (peptide sequence: QRQAAILEYLQK, peptide start residue: 5)”, the log2 fold change was determined as 2.18.

For the target “UniProt P09147 (peptide sequence: REGDLPAYWADASKADR, peptide start residue: 292)”, the log2 fold change worked out at 0.627. In the case of “UniProt P07821 (peptide sequence: TLLHPLSLTFPAGK, peptide start residue: 25)” it was -1.16; in that of “UniProt P05041 (peptide sequence: APFSAFLR, peptide start residue: 239)”, 0.459. Consider “UniProt P25437 (peptide sequence: SQLPGMVEDAMK, peptide start residue: 321)”, for which the log2 fold change is -0.846. Consider “UniProt P00363 (peptide sequence: VSQAFWHEWR, peptide start residue: 291)”, for which the log2 fold change is -0.722. Consider “UniProt P27833 (peptide sequence: LCGDGGFTR, peptide start residue: 26)”, for which the log2 fold change was -0.494.

Take “UniProt P75682 (peptide sequence: AWRDGDVAK, peptide start residue: 229)”: the log2 fold change is -1.32. Turning to “UniProt P0DPP7 (peptide sequence: NKYLNSTR, peptide start residue: 41)”, the log2 fold change is 0.633. Consider “UniProt P00561 (peptide sequence: NKHIDLR, peptide start residue: 493)”, for which the log2 fold change was 1.32. Regarding “UniProt P00562 (peptide sequence: ILDEAGLPGELR, peptide start residue: 375)”, the log2 fold change turned out to be 0.23. On to “UniProt P77783 (peptide sequence: MNHPDRLK, peptide start residue: 109)”, for which the log2 fold change is -0.483. On to “UniProt P23840 (peptide sequence: HFIPVLTR, peptide start residue: 38)”, for which the log2 fold change worked out at 0.387. In the case of “UniProt P0C0T5 (peptide sequence: WTSAQLLRPQALDLVSR, peptide start residue: 130)” it was 0.388; in that of “UniProt P31475 (peptide sequence: AHLNTLMAEMAALKENFRR, peptide start residue: 132)”, 0.66. Regarding “UniProt P75838 (peptide sequence: GICGLPFTR, peptide start residue: 152)”, the log2 fold change was -2.31.

Take “UniProt P23874 (peptide sequence: ISVAGAQEK, peptide start residue: 149)”: the log2 fold change was -4.86.

For the target “UniProt P0AA41 (peptide sequence: LLAQQFEQHQIQKR, peptide start residue: 72)”, the log2 fold change is -1.05.

In the case of “UniProt P77737 (peptide sequence: TRCPIAGPECAK, peptide start residue: 302)”, the log2 fold change is 2.24.

For the target “UniProt P77536 (peptide sequence: MVDELGHWEEWRDR, peptide start residue: 41)”, the log2 fold change is -0.517. On to “UniProt P07395 (peptide sequence: GKGVAEGYK, peptide start residue: 746)”, for which the log2 fold change was -0.76. For the target “UniProt P27859 (peptide sequence: ELLPLIPAEK, peptide start residue: 188)”, the log2 fold change is -0.738. On to “UniProt P55135 (peptide sequence: RLSDSPER, peptide start residue: 69)”, for which the log2 fold change was -0.744.

Consider “UniProt P04995 (peptide sequence: TDLGDNAAVPVK, peptide start residue: 288)”, for which the log2 fold change was found to be 0.472. For “UniProt P0AFU8 (peptide sequence: FSDEIGGHLMSGHIMTTAEVAK, peptide start residue: 90)”, the log2 fold change was 0.559.

Consider “UniProt P76419 (peptide sequence: GGDCAPTREELLLAHK, peptide start residue: 304)”, for which the log2 fold change is -1.82.

With “UniProt P33030 (peptide sequence: TTPESEQALQR, peptide start residue: 157)”, the log2 fold change was -0.316. In the case of “UniProt P76440 (peptide sequence: EELDEFPASEKEFTSAR, peptide start residue: 286)”, the log2 fold change is 0.874. In the case of “UniProt P76938 (peptide sequence: RVHAQVMDYLTNGIPERPAR, peptide start residue: 137)” it was 0.412; in that of “UniProt P27278 (peptide sequence: TFMSISGAQIR, peptide start residue: 202)”, -2.94.
